A number with no mark means an inactive call.
Legend:
[1] = tested on: Mel-DCC-11; assay: cell viability relative to DMSO control (fraction of DMSO control); higher = less cytotoxic, active = 0.5 or less; conditions: 1 µM; 120 h
Outline: (§1)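 Patient-derived Mel-DCC-11, its resistant subline Mel-DCC-11-R (alone and with 8 µM of its selecting drug) and NHEM-hTERT immortalized melanocytes were exposed for 120 h to 315 approved anti-cancer drugs at 1 µM in duplicate. Luminescence was read with ATPlite 1step. Viability was normalised to vehicle controls and averaged over duplicates.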

[2] = tested on: NHEM-hTERT; assay: as above; conditions: 1 µM; 120 h
Outline: as §1

[3] = tested on: Mel-DCC-11-R; assay: cell viability relative to DMSO control (fraction of DMSO control); higher = less cytotoxic, active = 0.8 or less; conditions: 1 µM, 120 h
Outline: as §1

Row | Structure (SMILES) | cell viability [1] | cell viability [2] | cell viability ([3]; vemurafenib co-treatment 0 µM) | cell viability ([3]; vemurafenib co-treatment 8 µM)
1 | COc1cc2c(N3CCN(C(=O)Nc4ccc(OC(C)C)cc4)CC3)ncnc2cc1OCCCN1CCCCC1 [Tandutinib] | 1.21 | 1.15 | 0.907 | 1.04
2 | C=C[C@H]1[C@@H](O[C@@H]2O[C@H](CO)[C@@H](O)[C@H](O)[C@H]2O)OC=C2C(=O)OCC[C@]21O [Swertiamarin] | 1.35 | 0.942 | 0.976 | 1.2
3 | N#CC1(c2ccc(NC(=O)c3cccnc3NCc3ccncc3)cc2)CCCC1 [Apatinib] | 1.03 | 0.966 | 1.14 | 1.13
4 | Cc1cc(Nc2cc(N3CCN(C)CC3)nc(Sc3ccc(NC(=O)C4CC4)cc3)n2)n[nH]1 [Tozasertib] | 1.56 | 0.841 | 1.14 | 0.752 (active)
5 | CC(C)CN(C[C@@H](O)[C@H](Cc1ccccc1)NC(=O)O[C@H]1CCOC1)S(=O)(=O)c1ccc(N)cc1 [Amprenavir] | 0.769 | 0.952 | 0.854 | 0.833
